Hits are enriched below; roughly 1.9% of the tested compounds scored in any of these assays.
Ba/F3 V617F tox: reduce viability of Ba/F3 cells dependent on JAK2V617F. Ba/F3 EpoR-JAK2V617F viability, ATP luminescence. inhibition, % at 5.6 µM. hit rate 1.1% among 220,000. AID 1446;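 active = inhibition above the campaign mean plus 3 SD over all tested compounds, cut at about 24% in these data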;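 note: cytokine-independent growth of Ba/F3 cells driven by EpoR plus mutant JAK2; 0% = DMSO-treated cells and 100% = JAK inhibitor I control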
KLF5 inhibitor: inhibitors of KLF5 expression; DLD-1 KLF5 promoter-luciferase reporter, luminescence; inhibition, % at 5 µM; hit rate 0.23% among 290,000;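 active = inhibition above a per-plate limit of that plate's mean compound inhibition plus 3 SD, cut at about 60% in these data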;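 note: 0% = DMSO wells and 100% = LY294002 at 200 µM; higher means less KLF5 promoter-driven luciferase light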
BaF3 parental: reduces parental Ba/F3 cell viability, JAK2V617F counter-screen; inhibition, % at 5.6 µM; CellTiter-Glo ATP luminescence; AID 1486; hit rate 1.1% among 220,000;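 active = inhibition above a per-campaign cutoff, the mean inhibition of all tested compounds plus 3 SD, cut at about 27% in these data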;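 note: 0% = DMSO wells and 100% = JAK Inhibitor I control wells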
APP 5UTR inh: APP translation inhibition | SH-SY5Y APP 5'UTR-luciferase reporter, luminescence | inhibition, % at 2 µM | hit rate 0.82% among 190,000;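 active = inhibition above a set limit, derived from the sample mean plus 3 SD, cut at about 45% in these data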
IEC-6 cytotox: IEC-6 cytotoxicity, counter-screen for KLF5 inhibitors. luminescence viability. inhibition, % at 5 µM. hit rate 0.78% among 290,000. AID 1825; in the data active = inhibition above about 22%;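 note: 0% = plate median of test compound wells and 100% = cytotoxic reference compound wells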
* marks the source's active call; other numbers are inactive results; x = not tested or not shown.

SMILES | Ba/F3 V617F tox | KLF5 inhibitor | BaF3 parental | APP 5UTR inh | IEC-6 cytotox
CCN1CCN(CCCN(Cc2ccco2)C(=S)Nc2ccc(Cl)c(C)c2)CC1 | 38* | -16 | 28* | -8 | 5
COc1ccc(OC)c(C2=Nn3c(nnc3-c3cc(OC)c(OC)c(OC)c3)SC2)c1 | 3 | -1 | 8 | 3 | 1
C(=C1/CCCC2=C1Nc1ncnn1C2c1ccccc1)/c1ccccc1 (stereo not given) | 55* | 1 | 54* | 34 | 26*
CCOC(=O)c1c(C)[nH]c(-c2csc(C)n2)c1C | 0 | -21 | 2 | 15 | -4
CC1=NN(c2ccc(C)c(C)c2)C(=O)/C1=C\C=C\c1ccc([N+](=O)[O-])o1 | -2 | 1 | 0 | 95* | -5
CCn1ncc(Br)c1C(=O)Nc1ccc(F)c([N+](=O)[O-])c1 | -2 | -16 | 3 | 3 | 25*
Cc1ccc(N2C(N)=NC(N)=NC2(C)C)c(C)c1 | 87* | -1 | 100* | -3 | -2
CC[N+](C)(CC)CC(=O)OCC1C(C)C=C(C)CC1C (stereo not given) | 27* | 2 | 34* | x | 2
COC(OC)c1ccc(C#N)c(=O)[nH]1 | 7 | -17 | 8 | 46* | 3
CC(C)[C@@H]1CC[C@@H](C)C[C@H]1OC(=O)C[n+]1cc(-c2ccc(Cl)cc2)n2c1CCCCC2 | 98* | 4 | 85* | x | -3
O=C(Cn1cccn1)N1CCCC(N2CCN(c3ccccc3F)CC2)C1 (stereo not given) | x | -14 | x | x | -5
CCOc1ccc(N=Nc2cc(C(C)C)ccc2O)cc1 | 4 | 17 | 6 | 11 | 2
Cc1ccc(S(=O)(=O)N[C@H](C(=O)OCC(=O)N2N=C(c3ccc(Cl)cc3)CC2c2ccco2)C(C)C)cc1 (stereo not given in full) | -3 | -7 | -1 | 17 | 0
Nc1c(C(=O)NC2CC2)sc2nc3c(c(-c4ccco4)c12)CC/C3=C/c1ccco1 | -5 | 13 | 1 | 51* | -19
COC(=O)c1ccsc1NS(=O)(=O)c1ccccc1 | x | -4 | x | x | 0
COc1cccc(NC(=O)C2C3C=CC(C3)C2C(=O)O)c1 (stereo not given) | x | 2 | x | x | 7
Cc1ccc(OCCN2CCN(c3ncnc4sc(C)c(C)c34)CC2)cc1 | 9 | -9 | 28* | x | 4
C=CCNC(=O)/C(=C\c1ccco1)NC(=O)c1ccco1 | x | -3 | x | x | 0
COc1ccc(NC(=O)Nc2nnc(N3CCC(C)CC3)s2)cc1OC | -2 | -5 | 8 | 27 | -4
O=C1CSc2ccc(C(=O)Nc3cccc(S(=O)(=O)Nc4ccc(Br)cc4)c3)cc2N1 | 17 | 8 | 44* | 7 | 4
O=C1C(Cl)=C(Nc2ccc3cn[nH]c3c2)C(=O)c2ccccc21 | 98* | -28 | 107* | x | 101*
Cc1cc(C)c2[nH]c(=O)c(CN(CC3CCCO3)C(=S)Nc3ccccc3)cc2c1 (stereo not given) | 2 | -4 | 5 | x | -4
Nc1nonc1-c1nc2ccccc2n1Cc1ccc(Cl)cc1 | -2 | -10 | 5 | -4 | 2
CCc1ccccc1NC(=S)N1CCN(c2cccc(OC)c2)CC1 | x | -2 | x | x | 4
CCOCCn1c(N2CCN(c3ccccc3)CC2)nc2c1c(=O)[nH]c(=O)n2C | 17 | -20 | 54* | -16 | -2
SMILES | Ba/F3 V617F tox | KLF5 inhibitor | BaF3 parental | APP 5UTR inh | IEC-6 cytotox
Cc1ccccc1Nc1nc(N)c2ccccc2n1 | 17 | -7 | 16 | -144 | 20
COc1cc(/C=N/NS(=O)(=O)c2ccc(C)cc2)ccc1OCc1cccc(C(=O)O)c1 | -1 | 34 | 0 | 31 | -5
O=C(CN1CCN(c2ccccc2Cl)CC1)NC1CCCc2ccccc21 (stereo not given) | 2 | 3 | 3 | -19 | -2
CCCCOc1ccc(N2C(N)=NC(N)=NC23CCCCC3)cc1 | x | -25 | x | x | 6
COc1ccc(CNC(=S)Nc2cc(C)ccc2C)cc1 | -2 | -18 | 4 | 70* | -2
CC1(C)C(=O)Nc2ccccc2N1C(=O)Cn1ncc(Cl)c(Cl)c1=O | 9 | 1 | 31* | x | 4
Cc1ccc2c(c1)c(C)cc[n+]2Cc1ccccc1 | 94* | 27 | 70* | -5 | 5
Cc1cc(C)c2nc(Cl)c(CN(Cc3ccco3)C(=O)Nc3ccccc3C)cc2c1 | 2 | -62 | 3 | 57* | 8
O=Cc1ccc2cccnc2n1 | 3 | 20 | 5 | 1 | 6
C=CC[n+]1c(/C=C2\C=Cc3cc(C)ccc3N2CC)ccc2ccccc21 | 100* | 7 | 80* | 20 | 41*
Cc1ccc(C(C)C)c(OCc2ccc(C(=O)N/N=C/c3ccc(O)cc3O)cc2)c1 | 3 | 47 | 6 | 75* | 11
N=c1n(CCN2CCOCC2)c2ccccc2n1CC(=O)c1ccc(Cl)c(Cl)c1 | -1 | -1 | 2 | -12 | 3
CCN(C(=O)CSc1nnc(-c2ccc(Cl)cc2)n1C)C1CCS(=O)(=O)C1 (stereo not given) | 0 | 4 | -1 | -22 | -4
Fc1ccccc1/C=N/NC(=S)Nc1ccc(Cl)cc1Cl | 4 | 6 | 10 | 94* | 3
NS(=O)(=O)c1ccc(CNc2ncnc3sccc23)cc1 | x | -26 | x | x | 2
COC(=O)N=Nc1c(O)[nH]c2ccc(Br)cc12 | 0 | -39 | -10 | x | -4
CCOc1ccc2[nH]cc(-c3csc(N)n3)c2c1 | x | 6 | x | x | -1
COC(=O)Cc1ccc(NC(=O)c2ccc(C(C)(C)C)cc2)cc1 | -3 | 40 | -1 | 84* | 5
Oc1ccccc1OCC(O)c1ccccc1 (stereo not given) | x | -2 | x | x | 8
c1ccc(-c2c[n+]3c(n2-c2ccccc2)CCC3)cc1 | 71* | -16 | 65* | x | -4
CCOc1ccc(C(C)=O)cc1CSC(=N)N | 0 | -9 | 7 | 19 | -2
Oc1c(C(Nc2cccc(C(F)(F)F)c2)c2cccnc2)ccc2cccnc12 (stereo not given) | -3 | -7 | 3 | 3 | -2
CC(C)C(=O)c1cn(CC(=O)NCc2ccco2)c2ccccc12 | 2 | 4 | 3 | -13 | 3
CN(C)/C=N/C1=C(C#N)C(c2cccs2)c2ccc3ccccc3c2O1 (stereo not given) | 3 | -42 | 12 | 92* | 5
Cc1ccc2c(c1)C(=O)C(=O)N2CCCOc1ccccc1 | 2 | -13 | 10 | 0 | 4
SMILES | Ba/F3 V617F tox | KLF5 inhibitor | BaF3 parental | APP 5UTR inh | IEC-6 cytotox
Cn1ccc(C(=O)Nc2cccnc2Cl)n1 | x | -41 | x | x | 0
CCCN1C(=O)/C(=C/c2ccc(C)o2)SC1=Nc1ccc(OC)cc1 | 3 | -10 | 12 | 10 | 1
CCOC(=O)C1=C(c2ccccc2)N=C2SCC(=O)N2C1c1cccc(OC)c1 (stereo not given) | 1 | -28 | 3 | 61* | -1
c1ccc(Cc2cc[n+](Cc3ccccn3)cc2)cc1 | 57* | -22 | 65* | x | 2
CCc1c(OC(C)=O)c2ccccc2n(C)c1=O | -5 | 15 | 3 | -11 | 1
NS(=O)(=O)c1ccc(CCNc2ncnc3sccc23)cc1 | 33* | -30 | 43* | 17 | 1
Cn1cc(C(=O)N/N=C/C(Br)=C/c2ccccc2)ccc1=O | 1 | -35 | 2 | 85* | 10

High-throughput results as filed in PubChem.
